Screening data deposited in PubChem by National Center for Advancing Translational Sciences (NCATS).
The full list was thinned out, with hits kept by preference.
GPT2 inh – Primary qHTS assay for inhibitors of Glutamate pyruvate transaminase 2 (GPT2). Alanine aminotransferase 2 (Homo sapiens), Q8TD30. Recombinant GPT2, coupled pyruvate oxidase/HRP Amplex Red fluorescence. Potency, µM (highest dose often 57.7 µM), inactives show at the highest dose activity change, negative = inhibition, actives largely listed as inhibitors. actives 0.25% (n = 100,000). AID 1671188, 2021; active = well fitted inhibition curve with a large enough effect; inconclusive = small, poorly fitted or top-dose-only effect; note: nearly all actives have a fitted effect of over 60% in size
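Fluorescence read-out: pyruvate from GPT2 turnover coupled to pyruvate oxidase, HRP and Amplex Red (0.2mM ThPP, 0.2U/mL PO and HRP, 50uM Amplex final). Substrates 250uM a-KG, 2mM L-alanine; enzyme 10ng/uL; 30 min RT.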
NPR1 antag – Natriuretic polypeptide receptor (hNpr1) antagonism - Primary qHTS. actives 1.6% (n = 76,000). HEK293 hNpr1 GloSensor cGMP, ANP-stimulated luminescence. Potency, µM (highest dose often 46.3 µM), for the others: at the highest dose activity change, negative = inhibition, actives largely listed as inhibitors; calls by dose curve; note: nearly all actives have a fitted effect of over 60% in size
Target sequence (P16066 whole entry, looked up): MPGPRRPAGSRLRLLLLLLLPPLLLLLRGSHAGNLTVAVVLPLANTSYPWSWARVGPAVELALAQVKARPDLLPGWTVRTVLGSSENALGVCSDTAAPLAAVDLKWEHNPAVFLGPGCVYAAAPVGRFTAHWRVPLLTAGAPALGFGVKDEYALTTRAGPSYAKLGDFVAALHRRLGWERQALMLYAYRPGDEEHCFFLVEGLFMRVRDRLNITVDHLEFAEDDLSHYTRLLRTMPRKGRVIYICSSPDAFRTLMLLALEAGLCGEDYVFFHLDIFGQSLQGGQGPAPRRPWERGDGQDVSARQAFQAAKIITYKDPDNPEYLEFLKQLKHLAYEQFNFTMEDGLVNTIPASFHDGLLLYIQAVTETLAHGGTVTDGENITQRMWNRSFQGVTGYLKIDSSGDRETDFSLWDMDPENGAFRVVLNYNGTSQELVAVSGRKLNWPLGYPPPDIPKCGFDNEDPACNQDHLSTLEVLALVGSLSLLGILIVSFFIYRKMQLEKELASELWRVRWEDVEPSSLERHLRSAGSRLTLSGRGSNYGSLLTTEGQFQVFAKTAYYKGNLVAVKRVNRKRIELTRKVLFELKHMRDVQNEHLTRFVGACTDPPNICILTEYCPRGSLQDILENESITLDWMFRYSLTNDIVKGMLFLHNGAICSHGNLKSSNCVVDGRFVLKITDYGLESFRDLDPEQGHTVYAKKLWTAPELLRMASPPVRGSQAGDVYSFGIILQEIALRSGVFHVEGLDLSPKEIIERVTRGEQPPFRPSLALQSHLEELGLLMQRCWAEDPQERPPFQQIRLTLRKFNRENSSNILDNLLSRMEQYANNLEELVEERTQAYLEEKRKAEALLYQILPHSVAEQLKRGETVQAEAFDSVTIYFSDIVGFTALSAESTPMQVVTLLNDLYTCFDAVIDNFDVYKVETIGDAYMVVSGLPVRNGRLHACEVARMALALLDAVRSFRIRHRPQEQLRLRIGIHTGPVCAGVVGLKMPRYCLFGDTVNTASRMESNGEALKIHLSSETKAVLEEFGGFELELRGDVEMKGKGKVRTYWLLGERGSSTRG
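Compound pre-incubated 30 min at room temperature on GloSensor-loaded HEK293 cells stably carrying hNpr1 and the pGS-40F cGMP biosensor. Stimulation uses hNppA at 0.1 nM final; luminescence is taken at baseline and 20 min post-agonist.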
* hit, by the source's call; [ ] = dose if it differs, or a comment. % is set by controls: 0 for no effect and ±100 for the full control effect; potency is the fitted concentration of half-maximal effect.

For CC(C)c1ccc(CC(=O)N2CCCc3ncc(C(=O)N(C)Cc4ccccc4)cc32)cc1 the results were GPT2 inh -28% and NPR1 antag -20%.
For Cc1ccccc1NC(=O)c1cnc2c(c1)N(C(=O)Cc1cn(C)c3ccccc13)CCC2 the results were GPT2 inh -15%[88.5 µM] and NPR1 antag -15%[70.6 µM].
Screening N#Cc1ccc(C(=O)N2CCC(n3cc(-c4nc(-c5ccccc5)no4)nn3)CC2)cc1 returned GPT2 inh inactive and NPR1 antag 0%.
`COCc1nc2nc(-c3ccccc3)c(-c3ccc(N4CCN(C)CC4)nc3)cc2n1C` gave GPT2 inh -26%[88.5 µM] and NPR1 antag 14µM*.
`Cc1ccc(C)c(C(=O)N2CCN(c3cc(-c4ccc(Cl)cc4)[nH]n3)CC2)c1` gave GPT2 inh 0% and NPR1 antag 14µM*.
`COCCN1CCC2(C1)CN(C)c1ccc(C(=O)Nc3ccccc3)cc12` (stereo not drawn) gave GPT2 inh 4%[88.5 µM] and NPR1 antag 6.3µM*.
`COc1ccc(NC(=O)N2CCc3c(C(=O)Nc4ccc5c(c4)OCO5)cccc32)cc1` gave GPT2 inh inactive and NPR1 antag 13µM*.
Screening CC(=O)Nc1ccc(CN2CCC(N3Cc4ccccc4C3=O)CC2)cc1 returned GPT2 inh inactive.
`COC(=O)CNC(=O)N1CCOc2ccc(CN3CCc4ccccc4C3)cc2C1` gave GPT2 inh inactive and NPR1 antag -2%.
Screening CN(CC(O)COc1ccccc1CN1CCCOCC1)C1CCCCC1 (stereo not drawn) returned GPT2 inh inactive and NPR1 antag 2%.
For COc1ccc(-c2ccnc(N[C@H]3CO[C@H]4[C@@H]3OC[C@@H]4NS(=O)(=O)c3ccc(NC(C)=O)cc3)n2)cc1 the results were GPT2 inh 0% and NPR1 antag inconclusive.
Screening CCNC(=O)[C@@H]1CCCN1C1(C(=O)NC)CCC1 returned GPT2 inh -23%[88.5 µM] and NPR1 antag 3%[70.6 µM].
For Cc1cc(C)n(CCC(=O)N2CC(Oc3ccc(-c4nc(-c5ccccc5)no4)cc3)C2)n1 the results were GPT2 inh -8% and NPR1 antag 0.4µM*.
For O=C(CCc1ccccc1)Nc1cccc(-c2nnc3n2CCCC3)c1 the results were GPT2 inh inactive and NPR1 antag 1%.
Screening CC(=O)N1CCN(C(=O)c2ccc3c(c2)NC(C)(CCCCc2ccccc2)CO3)CC1 (stereo not drawn) returned GPT2 inh -2%[88.5 µM] and NPR1 antag -24%[70.6 µM].
`Cc1c(-c2ccccc2)[nH]c2c(CNC(=O)c3ccc(=O)n(C)n3)cc(Cl)cc12` gave GPT2 inh -33% and NPR1 antag 11µM*.
`O=C(c1ccc(-c2ccc(N3CCSCC3)nc2)cc1)N1CCCCC1` gave GPT2 inh inactive and NPR1 antag 10µM*.
`CS(=O)(=O)c1ccc(CNC[C@H]2COCc3nc4cc(F)ccc4n32)cc1` gave GPT2 inh -7%[88.5 µM] and NPR1 antag -29%[70.6 µM].
For Oc1cc(O)cc(/C=C/c2ccc(O)c(O)c2)c1 the results were GPT2 inh 6.3µM*.
For CSc1ccc(CN2CCN(Cc3ccccc3F)C(CCO)C2)cc1 (stereo not drawn) the results were GPT2 inh -10% and NPR1 antag -16%.
`CNC(=O)c1cccc2c1CCN2C(=O)Nc1ccc(C)cc1` gave GPT2 inh inactive and NPR1 antag 6.3µM*.
O=C(NC(c1ccccc1)c1ccccc1)c1cnc2c(c1)N(C(=O)Cc1ccc(O)cc1)CCC2 was read as GPT2 inh inconclusive and NPR1 antag -8%.
`COC(=O)c1ccc2nc(CO[C@H]3CN(Cc4cccnc4)C[C@H]3F)[nH]c2c1` gave GPT2 inh 3%[88.5 µM] and NPR1 antag 2%[70.6 µM].
Cc1noc(-c2cn(C3CCN(C(=O)C(C)Oc4ccccc4)CC3)nn2)n1 (stereo not drawn) was read as GPT2 inh 0% and NPR1 antag 1%.
Screening CN(C)c1nc2c(c(=O)[nH]1)CCN(Cc1ccc(F)cc1Cl)CC2 returned GPT2 inh 2% and NPR1 antag -12%.
`O=C(NC1CCCCC1)c1ccc(CN2C(=O)NC3(CCS(=O)(=O)CC3)C2=O)cc1` gave GPT2 inh 3% and NPR1 antag 0%.
COc1ccc(-c2noc([C@@H]3CCCN3C(=O)Cc3ccccc3OC)n2)cc1 was read as GPT2 inh -3% and NPR1 antag 5%.
CC(C)c1cccc(NC(=O)c2ccc(CN3C(=O)NC4(CCOCC4)C3=O)cc2)c1 was read as GPT2 inh inactive and NPR1 antag 11µM*.
For COCCOC1CCN(C(=O)c2n[nH]c3ccccc23)CC1 the results were GPT2 inh -11% and NPR1 antag 0%.
For CC(=O)NCCc1c[nH]c2ccc(O)cc12 the results were GPT2 inh 3.2µM*.
Cc1cccc(C)c1OC1CN(c2cc(C3CC(O)C3)nc(N)n2)C1 (stereo not drawn) was read as GPT2 inh 4% and NPR1 antag -7%.
`O=C(/C=C/c1ccc(O)c(O)c1)O[C@H]1[C@H](OC2CCCCC2O)O[C@H](CO)[C@@H](O)[C@@H]1O` (stereo partly drawn) gave GPT2 inh 4.5µM*.
`CCN1CCN(c2ccc(Nc3cc(N(C)C(=O)Nc4c(Cl)c(OC)cc(OC)c4Cl)ncn3)cc2)CC1` gave GPT2 inh 8.9µM*.
For CCc1nc2c(c(-c3ccc(Cl)cc3)n1)CN(C(=O)CCl)CC2 the results were GPT2 inh inactive and NPR1 antag -16%.
For Cc1ccccc1NC(=O)c1cc2n(n1)CC(c1ccc(Cl)cc1)OC2 (stereo not drawn) the results were GPT2 inh inactive and NPR1 antag inconclusive.
Cc1ccc(S(=O)(=O)N[C@H]2CO[C@H]3[C@@H]2OC[C@@H]3Nc2nccc(C(C)(C)C)n2)cc1 was read as GPT2 inh -6%[88.5 µM] and NPR1 antag 3.5µM*.
`CCOCCCNC(=O)CNC(=O)c1ccc(-c2cnc3ccccc3c2)cc1` gave GPT2 inh inactive.
COC(=O)C1=C(C)N=C2SC=C(CC(=O)NCC3CC3)N2C1c1ccccc1OC (stereo not drawn) was read as GPT2 inh -3% and NPR1 antag -17%.
`COc1cc(OC)cc(-c2nn(-c3ccc(C)cc3C)c(OC(C)=O)c2-c2ccc(NC(C)=O)cc2)c1` gave GPT2 inh 13µM* and NPR1 antag -18%.
Screening COc1ccc(-c2noc(Nc3ccc(C)c(C)c3)n2)cc1 returned GPT2 inh inactive and NPR1 antag -19%.
COc1cccc(CNC(=O)c2ccc(-c3ccc(N4CCSCC4)nc3)cc2)c1 was read as GPT2 inh inactive and NPR1 antag inconclusive.
For Fc1cccc(-c2cnc(Nc3ccc(N4CCOCC4)cc3)c3c2CCO3)c1 the results were GPT2 inh -4%[88.5 µM] and NPR1 antag -28%[70.6 µM].
O=C(c1cc[nH]c1)N1CCN(c2nc3ccccc3s2)CC(O)C1 (stereo not drawn) was read as GPT2 inh 5% and NPR1 antag -16%.
`O=C(c1ccccc1F)N1CC(Oc2ccc(-c3nc(-c4ccccc4)no3)cc2)C1` gave GPT2 inh -12% and NPR1 antag 7.1µM*.
`CCc1ccc(NC(=O)c2ccc(CN3C(=O)NC4(CCOCC4)C3=O)cc2)cc1` gave GPT2 inh inactive and NPR1 antag inconclusive.
CCNC(=O)O[C@@H]1CO[C@H]2[C@@H]1OC[C@@H]2NCC1CCCCC1 was read as GPT2 inh inactive and NPR1 antag 3%[70.6 µM].
